The list is not random: actives were taken first. Their share in the collection is about 5.4%.
ALR H2O2 inh = inhibitors of human sulfhydryl oxidase ALR; P55789; purified ALR, DTT oxidation, H2O2 HRP-luminol luminescence; inhibition, % (concentration not given with the values); 290,000 compounds, 3.8% hits;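 active means mean replicate inhibition above about 79%, with every replicate also reaching it, limit read from the data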
Target sequence (P55789 whole entry, looked up): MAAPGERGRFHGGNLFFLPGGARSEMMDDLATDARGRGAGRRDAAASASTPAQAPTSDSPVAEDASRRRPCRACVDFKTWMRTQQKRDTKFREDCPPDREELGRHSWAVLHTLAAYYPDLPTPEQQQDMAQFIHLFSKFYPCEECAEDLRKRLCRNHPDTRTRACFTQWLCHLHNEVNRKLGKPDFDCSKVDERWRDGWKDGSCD
PHOSPHO1 inh = inhibitors of human PHOSPHO1 phosphatase; 290,000 compounds, 1.1% hits; recombinant PHOSPHO1, absorbance phosphatase assay; Q8TCT1; AID 1565; inhibition, % at 13.3 µM; in the data active means inhibition above about 60%
aDG glyco up = increases alpha dystroglycan glycosylation. Pro5-aDG cells, alpha-DG glycosylation AlphaScreen (IIH6); 0% Pro5, 100% B10-LARGE cell signal. 360,000 compounds, 0.22% hits. activation, % at 10 µM;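 active means activation of at least 8% versus controls, or a plate z-score of at least 8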;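 further: Pro5 are CHO cells carrying HIG-tagged alpha-DG that lacks glycosylation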
APOBEC3G inh = blocks human APOBEC3G single-stranded DNA deamination; Q9HC16; recombinant A3G, ssDNA deamination FAM/TAMRA fluorescence; inhibition, % at 20 µM; 330,000 compounds, 0.28% hits;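 active means inhibition of at least 40% at 20 µM, with no more than 30% in the related APOBEC3A deaminase screen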
APOBEC3A inh = human APOBEC3A DNA deaminase inhibition. 330,000 compounds, 0.41% hits. AID 493011. inhibition, % at 20 µM. recombinant A3A, FAM/TAMRA ssDNA deamination fluorescence;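 active means at least 40% inhibition at 20 µM here, with at most 30% in a related deaminase screen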
Target sequence (P31941 whole entry, looked up): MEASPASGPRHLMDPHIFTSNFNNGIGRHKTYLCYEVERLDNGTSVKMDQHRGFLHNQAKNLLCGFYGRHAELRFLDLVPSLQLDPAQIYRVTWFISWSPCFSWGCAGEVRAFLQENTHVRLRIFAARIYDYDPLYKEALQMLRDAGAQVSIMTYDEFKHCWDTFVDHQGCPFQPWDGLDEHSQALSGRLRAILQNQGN
rCAG binder = r(CAG) repeat RNA binding; TO-PRO-1 dye displacement fluorescence; inhibition, % at 3 µM; 370,000 compounds, 1.3% hits; AID 651821;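 active means inhibition above the plate cutoff, the mean of all test compounds on that plate plus 3 SD, cut at about 35% in these data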;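 further: higher means more dye released from RNA so lower well fluorescence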
Large screens that a line does not name were inactive.

O=C(CCN1CCN(c2ccc(Cl)cc2)CC1)Nc1ccccc1F	ALR H2O2 inh 87.6
O=c1/c(=C\c2ccc(F)cc2)sc2n1CCCN=2	none
CCSCc1nnc(SCC(=O)Nc2cccc(SC)c2)n1C	ALR H2O2 inh 98
COc1c(C(=O)Nc2nccs2)ccc2ccccc12	none
Cc1ccc(-n2c(-c3ccccc3)n[nH]c2=S)cc1	none
NC(=O)c1c(NC(NC(=O)c2ccco2)C(=O)c2ccc(Cl)cc2)sc2c1CCCC2 (centres undefined)	PHOSPHO1 inh 99.8
CCc1ccccc1NC(=O)C1c2ccccc2Oc2ccccc21	none (no result: ALR H2O2 inh)
CCN=c1scc(C)n1/N=C/c1cc(Br)c(O)c(OC)c1	ALR H2O2 inh 86.6
COc1cccc(CN2CCC(Oc3ccc(C(=O)N4CCCCC4)cc3)CC2)c1O	ALR H2O2 inh 84
CCOC(=O)c1[nH]c(CN2CCN(c3ccc(OC)cc3)CC2)c(C(=O)OCC)c1C	none
C=CCN1[C@@H](C)[C@H](c2ccccc2)Oc2cccc(N3CCCC(C)C3)c2S1(=O)=O (some centres undefined)	none (no result: ALR H2O2 inh, PHOSPHO1 inh, aDG glyco up, APOBEC3G inh, APOBEC3A inh)
CCN(Cc1ccc(OC)c(F)c1)C(=O)c1oc2ccccc2c1COC	none
COc1ccc(C2C(C(=O)Nc3cc(OC)c(OC)c(OC)c3)CCC(=O)N2c2ccc(OC)cc2)cc1 (centres undefined)	none (no result: ALR H2O2 inh, PHOSPHO1 inh, aDG glyco up, APOBEC3G inh, APOBEC3A inh)
COc1ccc(C(=O)Nc2ccc(N3CCCCCC3)cc2)cc1S(=O)(=O)N1CCOCC1	ALR H2O2 inh 98 (no result: PHOSPHO1 inh)
CC(C)c1nnc(NC(=O)c2nc(S(=O)(=O)Cc3ccc(F)cc3)ncc2Cl)s1	none
O=C(CSc1nc(O)c(C(c2ccccc2)c2ccccc2)c(=O)[nH]1)N1CCOCC1	ALR H2O2 inh 91
CCn1c(SCC(=O)c2ccc(O)c(O)c2)nnc1-c1ccc(C)cc1	PHOSPHO1 inh 81.3
CC(C)CN1C(=O)c2ccc(C(=O)Nc3ccc(O)cc3C(=O)O)cc2C1=O	none
COc1cccc(N2CCN(CC(=O)NCc3ccc(Cl)cc3)CC2)c1	none (no result: ALR H2O2 inh, PHOSPHO1 inh, aDG glyco up, APOBEC3G inh, APOBEC3A inh)
COc1ccc(NC2CCCN(C(=O)CCc3cn[nH]c3)C2)cc1 (centres undefined)	ALR H2O2 inh 99
CC(C)OP(=O)(c1ccc(N(C)C)cc1)C(O)c1ccc(N(C)C)cc1 (centres undefined)	ALR H2O2 inh 98 (no result: PHOSPHO1 inh)
COc1cccc(-n2cnc3cccc(N)c32)c1	ALR H2O2 inh 87
CC(C)OCCCn1c(=NC(=O)c2ccncc2)c(C#N)cc2c(=O)n3ccccc3nc21	ALR H2O2 inh 97.3, PHOSPHO1 inh 97.5
O=C(COc1ccccc1C(=O)N/N=C\c1ccc(O)c(O)c1)N/N=C/c1ccc(O)c(O)c1	ALR H2O2 inh 99 (no result: rCAG binder)
COC(=O)c1cccc(Cn2ccc3ccc(-c4ccc5ccn(C(=O)C6CC6)c5c4)cc32)c1	none (no result: ALR H2O2 inh, PHOSPHO1 inh, aDG glyco up, APOBEC3G inh, APOBEC3A inh)
O=C(c1ccc2snnc2c1)N1CCSCC1	PHOSPHO1 inh 99
Cc1cccc2c(Cl)cc(=O)[nH]c12	none (no result: ALR H2O2 inh, aDG glyco up)
N#Cc1c(N)n[nH]c1-c1cc2c([nH]1)CCCC2	ALR H2O2 inh 98
CCCOc1ccc(-c2nc(=S)[nH][nH]2)cc1	ALR H2O2 inh 98.6, PHOSPHO1 inh 95.4
CN(CCc1ccccn1)C(=O)c1cc2ccccn2n1	none (no result: ALR H2O2 inh, PHOSPHO1 inh, aDG glyco up, APOBEC3G inh, APOBEC3A inh)
c1ccc(-c2nn3c(Cn4nnc5ccccc54)nnc3s2)nc1	none
COC(=O)Cc1nc(Nc2ccccc2)sc1C	ALR H2O2 inh 99
COC(=O)[C@]12CCCCC=C1N(Cc1ccc(OC)cc1)C(=O)[C@@H]2CC(=O)NCCc1ccccc1OC	none (no result: ALR H2O2 inh, PHOSPHO1 inh, aDG glyco up, APOBEC3G inh, APOBEC3A inh)
C=CCNc1cccc2c1S(=O)(=O)N[C@H](C)CO2	none (no result: ALR H2O2 inh, PHOSPHO1 inh, aDG glyco up, APOBEC3G inh, APOBEC3A inh)

Screening results deposited in PubChem by several laboratories.
